Bioassay records as filed in PubChem BioAssay.
HTT ATP protect = qHTS Multiplex Assay to Identify Dual Action Probes in a Cell Model of Huntington: Cytoprotection (ATP). AID 1471, 2008. hit rate 0.14% among 230,000. PC12 HTT-Q103 induced, cytoprotection, ATP luminescence, 40 h. Potency, µM (highest dose often 56.4 µM), without a hit: cytoprotection (ATP increase), hits mostly activators; active = well fitted curve in the direction sought with a large enough effect; inconclusive = small, poorly fitted or top-dose-only effect, or another doubt; inactive = no such curve, though single readings can be large; an effect the other way counts as inactive or inconclusive; also: potency is read from the fitted curve at half-maximal effect; % of control where 0% means no effect; nearly all actives have a fitted effect of over 45% in size
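Compounds added alongside 100 nM tebufenozide, which induces toxic Q103 huntingtin exon 1-GFP in stable PC12 cells; surviving cells quantified by luminescent ATP measurement. Medium: phenol red-free DMEM, 5% equine and 5% calf serum.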
HttQ103 aggreg = qHTS Multiplex Assay to Identify Dual Action Probes in a Cell Model of Huntington: Aggregate Formation (GFP); Potency, µM (top dose mostly 46.1 µM), inactives show at the highest dose activity change, negative = inhibition, hits mostly inhibitors; PC12 HttQ103-GFP aggregates, Acumen cytometry, 40 h; hit rate 1.1% among 220,000; AID 1688, 2009; active = well fitted curve in the direction sought with a large enough effect; inconclusive = small, poorly fitted or top-dose-only effect, or another doubt; inactive = no such curve, though single readings can be large; an effect the other way counts as inactive or inconclusive; also: potency is read from the fitted curve at half-maximal effect; % is scaled to controls: 0 for no effect and ±100 for the full control effect; nearly all actives have a fitted effect of over 60% in size
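Ecdysone-promoter PC12 model expressing HTT exon 1 Q103 fused to GFP, induced by tebufenozide at 100 nM final. Compounds titrated; aggregates sized 1–25 µm scored on a 488 nm laser cytometer.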
JMJD2E inh = qHTS Assay for Inhibitors of Human Jumonji Domain Containing 2E (JMJD2E). Lysine-specific demethylase 4E (Homo sapiens), B2RXH2. JMJD2E catalytic domain, FDH-coupled NADH fluorescence (FDH is formaldehyde dehydrogenase). Potency, µM (titrated, usually from 57.1 µM), for the others: at the highest dose activity change, negative = inhibition, hits mostly inhibitors. hit rate 1.6% among 230,000. AID 2147, 2009;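 also: potency is read from the fitted curve at half-maximal effect; 0% = wells with enzyme and -100% = buffer wells without enzyme; nearly all actives have a fitted effect of over 50% in size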
HPGD block = qHTS Assay for Inhibitors of HPGD (15-Hydroxyprostaglandin Dehydrogenase). 15-hydroxyprostaglandin dehydrogenase [NAD(+)] (Homo sapiens), P15428. purified HPGD, NADH fluorescence kinetic, PGE2 substrate. Potency, µM, inactives show at the highest dose activity change, negative = inhibition, hits mostly inhibitors. hit rate 4.3% among 150,000. AID 894, 2007; also: potency is read from the fitted curve at half-maximal effect; % is scaled to controls: 0 for no effect and ±100 for the full control effect
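NADH formation kinetics: reaction with 30 uM PGE2 and 1 mM NAD+ (final), 20 nM enzyme, Tris-HCl pH 8 with Tween 20, after 15 min compound preincubation at room temperature. Fluorescence change, last versus first of five reads.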
CBFb-RUNX1 inh = qHTS Assay for Compounds Blocking the Interaction Between CBF-beta and RUNX1 for the Treatment of Acute Myeloid Leukemia | Runt-related transcription factor 1 (Homo sapiens) + Core-binding factor subunit beta … | AlphaScreen CBFb-His/RUNX1-biotin binding, biochemical | Potency, µM (series often up to 59.8 µM), for inactives: at the top dose activity, negative = inhibition, most hits filed as inhibitors | 230,000 tested, under 10 active | AID 1477, 2009; active = well fitted curve in the direction sought with a large enough effect; inconclusive = small, poorly fitted or top-dose-only effect, or another doubt; inactive = no such curve, though single readings can be large; an effect the other way counts as inactive or inconclusive; also: % of control where 0% means no effect
Target sequence (Q01196 whole entry, looked up): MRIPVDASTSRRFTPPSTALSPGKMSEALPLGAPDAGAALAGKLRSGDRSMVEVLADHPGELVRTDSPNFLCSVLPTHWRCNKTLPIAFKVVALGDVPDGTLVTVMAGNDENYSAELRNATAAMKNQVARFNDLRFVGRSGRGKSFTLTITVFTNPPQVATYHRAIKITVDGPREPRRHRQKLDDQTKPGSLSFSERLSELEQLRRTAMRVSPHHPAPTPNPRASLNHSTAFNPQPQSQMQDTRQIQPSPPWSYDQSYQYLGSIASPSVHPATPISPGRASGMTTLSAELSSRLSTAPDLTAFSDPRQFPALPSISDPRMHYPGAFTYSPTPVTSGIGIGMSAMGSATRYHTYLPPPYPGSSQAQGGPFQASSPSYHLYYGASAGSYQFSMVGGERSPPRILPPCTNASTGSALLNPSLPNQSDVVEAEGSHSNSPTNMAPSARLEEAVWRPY
Target sequence (Q13951 whole entry, looked up): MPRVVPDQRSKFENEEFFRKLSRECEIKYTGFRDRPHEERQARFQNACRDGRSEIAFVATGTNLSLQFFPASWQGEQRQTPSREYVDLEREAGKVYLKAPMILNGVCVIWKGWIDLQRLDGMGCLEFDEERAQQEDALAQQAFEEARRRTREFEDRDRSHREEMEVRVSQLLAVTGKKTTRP
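AlphaScreen proximity signal reports loss of binding between His-tagged CBF-beta and biotin-labelled RUNX1, each at 30 nM. Proteins are pre-associated for 20 minutes, compounds added for 15 minutes, then beads for 90 minutes, all at ambient temperature.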
ALDH1A1 block = qHTS Assay for Inhibitors of Aldehyde Dehydrogenase 1 (ALDH1A1) | Aldehyde dehydrogenase 1A1 (Homo sapiens), P00352 | Purified ALDH1A1, NADH fluorescence, propionaldehyde substrate | Potency, µM (titrated, usually from 75.3 µM), inactives show top-dose activity, negative = inhibition, hits mostly inhibitors | hit rate 7.3% among 220,000;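 also: potency is read from the fitted curve at half-maximal effect; plate controls were no enzyme wells and a reference inhibitor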
* marks the source's active call; other numbers are inactive results; u = inconclusive; x = not tested or not shown; [ ] = dose if it differs, or a comment. Rows were chosen to be rich in hits. Some 9.8% of all compounds tested hit in one or more screens of this group. Unless noted, calls follow the shape of the dose curve; as a rule, active = well fitted inhibition curve with a large enough effect (not every such curve was filed as active); inconclusive = small, poorly fitted or top-dose-only effect, or another doubt; inactive = no such curve, though single readings can be large or run the other way.

SMILES	HTT ATP protect	HttQ103 aggreg	JMJD2E inh	HPGD block	CBFb-RUNX1 inh	ALDH1A1 block
CSCCC(NS(=O)(=O)c1ccc2[nH]c(=O)c(=O)[nH]c2c1)C(=O)O (centres undefined)	6%[10 µM]	-14%[9.22 µM]	u	x	25%	-5%
COc1ccc(CNCCC(c2ccccc2)C2CCOC(C)(C)C2)cc1 (centres undefined)	x	-1%	8%	x	10%	-2%
O=C(CSCc1c(F)cccc1Cl)NCCSCc1ccco1	-36%	9%[9.22 µM]	-6%	x	1%	u
O=C(CCn1nnc(-c2cccs2)n1)N1CCc2ccccc2C1	-6%[10 µM]	5%	17%	16µM*	2%	28µM*
O=C(CCCCl)NC1=NN(c2ccccc2)C(=O)C1	17%[1.9 µM]	1%	-30%	-5%	-7%	8.9µM*
Cc1ccc(Sc2c(O)c3ccccc3n(C)c2=O)cc1	x	0%	-17%	-9%	1%	-6%
CCC(C)(C)NC(=O)c1ccc(S(=O)(=O)N(C)c2ccccc2OC)cc1	-24%	-12%	6%	-4%	7%	4%
COc1ccc(C(=O)CC(Nc2ccc([N+](=O)[O-])cc2)c2ccc(OC)cc2)cc1 (centres undefined)	25%[10 µM]	-4%	-7%	-12%	-19%	u
O=C(/C(=C/c1ccc(Cl)cc1)c1nc2ccccc2[nH]1)c1cccs1	-110%	5µM*	-1%	u	-19%	u
CCOC(=O)/C=C/C(=O)Nc1ccc(S(=O)(=O)Nc2c(C)cc(C)cc2C)cc1	-5%[10 µM]	-4%	-10%	-5%	-4%	13µM*
Cn1cnnc1SCC(=O)OCN1C(=O)c2ccccc2C1=O	-17%	-16%	19%	-7%	-2%	0%
CCOC(=O)C1CCCN(CCCc2ccccc2)C1 (centres undefined)	1%	11%	1%	-3%	1%	11%
Cc1ccc(CSCC(=O)N2CCOCC2)cc1	15%[10 µM]	4%	-16%	-14%	-14%	25µM*
c1ccc(-c2nc(NCc3ccco3)c3ccccc3n2)nc1	-72%	18µM*	2%	-14%	u	u
CCC/C(O)=C1\C(=O)CC(c2ccccc2)CC1=NCCc1c(C)[nH]c2ccc(C)cc12 (centres undefined)	x	-9%	-2%	-11%	5%[2.36 µM]	-10%
Cc1ccc2c(c1)c1c3n2CC(=C2C(=O)OC(C)(C)OC2=O)NC3CCC1 (centres undefined)	-30%[10 µM]	4%	u	-17%	5%	10µM*
COc1cc(/C=C(\C#N)C(=O)NC(C)C)cc(Cl)c1O	-1%	-4%	-10%	x	2%	u
COc1ccc2nc3c(c([Si](C)(C)C(C)(C)C)c2c1)Cn1c-3cccc1=O	-46%	x	u	u	6%	22µM*
COc1cccc(NC(=O)Cn2c(=O)n(CCCC(=O)NCc3ccco3)c(=O)c3ccccc32)c1	-4%	7%	-18%	-9%	-5%	u
O=C(NO)c1ccccc1	-1%	x	x	-9%	4%[21.7 µM]	-16%
CCn1nnnc1-c1ccc(OC)c(S(=O)(=O)Nc2ccc(C(=O)OC)cc2)c1	-3%[0.074 µM]	3%	8%	-8%	-2%	7.1µM*
O=C(/C=C1\NCC2c3ccccc3CCN2C1=O)c1ccccc1 (centres undefined)	-82%	-2%	-4%	-19%	-2%	20µM*
COc1ccc(N(CC(=O)NCc2ccccc2)C(=O)CCC(=O)Nc2cc(C)ccn2)c(OC)c1	-3%[10 µM]	10%[9.22 µM]	-1%	x	1%	x
COCCCN(CC(=O)Nc1ccc(N2CCOCC2)cc1)S(=O)(=O)c1ccc(Cl)cc1	-40%	-6%	-4%	x	-16%	u
CC1(C)CC(=O)C(C(C2=C(O)CC(C)(C)CC2=O)c2cccc(O)c2)C(=O)C1 (centres undefined)	-9%	26%	u	-9%	-1%	14µM*
SMILES	HTT ATP protect	HttQ103 aggreg	JMJD2E inh	HPGD block	CBFb-RUNX1 inh	ALDH1A1 block
O=C(Nc1nc(-c2ccccn2)cs1)c1ccccc1-n1cnnn1	-9%[10 µM]	-11%[9.22 µM]	u	x	-21%	10µM*
O=C(O)C1CCN(C(=O)Cc2ccccc2)CC1	3%[10 µM]	-7%[9.22 µM]	-5%	x	-1%	0%
COc1ccc(-n2nnnc2SCC(=O)NCCc2ccccc2)cc1OC	x	1%	1%	x	12%	-15%
COc1ccc(-c2onc3ccc(Cl)cc23)cc1	-23%	-6%	-14%	u	-3%	20µM*
CC(=O)c1sc2nc(CSc3nncn3C)[nH]c(=O)c2c1C	-16%	10%	u	x	-4%	u
O=C(NCc1ccc2c(c1)OCO2)c1ccc(N2CCCCCC2)c([N+](=O)[O-])c1	3%[10 µM]	-7%	0%	14µM*	-1%	10µM*
COc1ccc(C2C(C(=O)N3CCN(c4ccccc4F)CC3)c3ccccc3C(=O)N2C)cc1 (centres undefined)	-5%	6%	0%	-7%	8%	0.89µM*
Cc1ccc(S(=O)(=O)N2CCOCC2)cc1NC(=O)COC(=O)C1COc2ccccc2O1 (centres undefined)	-22%[10 µM]	3%	u	-10%	13%	-7%
N=c1sccn1CC(=O)Nc1ccc(S(N)(=O)=O)cc1	1%[10 µM]	3%[9.22 µM]	9%	x	4%	7.1µM*
CCCCC(=O)Nc1ccc(NC(=S)NC(=O)CC)cc1OC	7%[10 µM]	15%	2%	u	0%	u
c1ccc(C2=Nn3c(nnc3-c3ccco3)SC2)cc1	4%	-17%	2%	x	1%	u
COC(=O)C(C(C)=O)C(NC(=O)OC(C)(C)C)c1ccccc1 (centres undefined)	u	x	6%	-3%	-10%	1%
Cc1ccc(C(C(=O)NCC2CCCO2)N(Cc2ccccc2)C(=O)c2ccc(-c3ccccc3)[nH]2)o1 (centres undefined)	x	0.13µM*	u	u	7%	22µM*
COc1ccc(-c2nnnn2-c2ccccc2OC)cc1	-4%	18%	4%	1%	3%	7.9µM*
CC1CCCCN1C(=O)COc1ccc(F)cc1 (centres undefined)	-2%[10 µM]	-10%[9.22 µM]	7%	x	-1%	2%
